Experimental data from the supplement of paper PMC11732987, “Enantioselective OTUD7B fragment discovery through chemoproteomics screening and high-throughput optimisation” (Communications Chemistry, 2025).

Assays:
Test in all cases: log2 ratio of Biotin-Ahx-Ub-VS probe labelling (fragment/DMSO); higher = less target engagement (more negative = stronger competition), active = hit call of the paper (q ≤ 0.05, log2 ratio ≤ -1)
Details in all cases: compound concentration: 200 uM; treatment time: 3 h
[1] = molecular target: T1, USP42 (UniProt Q9H9J4)
T1 sequence (whole entry): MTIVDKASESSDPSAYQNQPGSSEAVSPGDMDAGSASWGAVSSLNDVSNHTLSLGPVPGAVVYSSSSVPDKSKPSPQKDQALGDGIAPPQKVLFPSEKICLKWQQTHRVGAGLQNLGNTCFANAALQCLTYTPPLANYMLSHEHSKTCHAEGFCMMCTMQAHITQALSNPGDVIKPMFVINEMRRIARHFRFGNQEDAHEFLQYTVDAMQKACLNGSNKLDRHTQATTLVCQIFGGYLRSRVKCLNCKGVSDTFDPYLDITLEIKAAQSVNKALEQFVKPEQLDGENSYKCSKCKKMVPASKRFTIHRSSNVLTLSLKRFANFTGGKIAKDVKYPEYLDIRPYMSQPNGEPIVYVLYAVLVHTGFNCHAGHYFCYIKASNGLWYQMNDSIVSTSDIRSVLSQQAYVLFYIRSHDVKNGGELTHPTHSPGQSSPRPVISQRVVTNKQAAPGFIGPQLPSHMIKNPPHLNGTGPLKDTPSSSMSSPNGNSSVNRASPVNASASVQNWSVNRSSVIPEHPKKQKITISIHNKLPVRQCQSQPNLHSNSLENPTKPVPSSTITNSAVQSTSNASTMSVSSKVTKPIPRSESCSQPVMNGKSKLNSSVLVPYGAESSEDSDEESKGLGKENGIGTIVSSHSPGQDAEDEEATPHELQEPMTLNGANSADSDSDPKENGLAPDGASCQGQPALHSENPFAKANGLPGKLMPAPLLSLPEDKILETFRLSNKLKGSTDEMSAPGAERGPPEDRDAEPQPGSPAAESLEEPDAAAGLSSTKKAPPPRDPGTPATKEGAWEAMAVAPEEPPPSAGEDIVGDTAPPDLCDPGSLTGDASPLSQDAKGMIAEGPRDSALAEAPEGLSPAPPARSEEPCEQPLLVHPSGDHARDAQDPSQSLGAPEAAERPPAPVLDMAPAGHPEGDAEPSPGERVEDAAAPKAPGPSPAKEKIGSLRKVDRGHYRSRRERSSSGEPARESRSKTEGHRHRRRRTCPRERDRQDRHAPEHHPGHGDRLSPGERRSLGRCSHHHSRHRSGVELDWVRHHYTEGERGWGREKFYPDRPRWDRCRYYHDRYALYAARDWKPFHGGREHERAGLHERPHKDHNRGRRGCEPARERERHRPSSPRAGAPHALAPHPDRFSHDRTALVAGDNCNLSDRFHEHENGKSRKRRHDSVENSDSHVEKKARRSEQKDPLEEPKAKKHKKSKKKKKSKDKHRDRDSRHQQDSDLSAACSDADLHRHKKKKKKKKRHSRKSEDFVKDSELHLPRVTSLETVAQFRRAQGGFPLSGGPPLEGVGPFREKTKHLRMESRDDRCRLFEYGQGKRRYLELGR
In short: (§1)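 Labelled DUBs were enriched with NeutrAvidin, digested with LysC and trypsin, and run by diaPASEF LC-MS/MS. The labelling used Biotin-Ahx-Ub-VS at 0.5 µM final for 1 h on HEK293T lysate (495 µg per sample) previously treated in triplicate with fragment at 200 µM or vehicle for 3 h. Values are average log2 fragment/vehicle ratios by unpaired t-test on global-median-normalised Spectronaut quantities of proteins with ≥2 unique peptides.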

[2] = molecular target: USP46 (UniProt P62068)
In short: as §1

[3] = molecular target: T2, USP47 (UniProt Q96K76)
T2 sequence (whole entry): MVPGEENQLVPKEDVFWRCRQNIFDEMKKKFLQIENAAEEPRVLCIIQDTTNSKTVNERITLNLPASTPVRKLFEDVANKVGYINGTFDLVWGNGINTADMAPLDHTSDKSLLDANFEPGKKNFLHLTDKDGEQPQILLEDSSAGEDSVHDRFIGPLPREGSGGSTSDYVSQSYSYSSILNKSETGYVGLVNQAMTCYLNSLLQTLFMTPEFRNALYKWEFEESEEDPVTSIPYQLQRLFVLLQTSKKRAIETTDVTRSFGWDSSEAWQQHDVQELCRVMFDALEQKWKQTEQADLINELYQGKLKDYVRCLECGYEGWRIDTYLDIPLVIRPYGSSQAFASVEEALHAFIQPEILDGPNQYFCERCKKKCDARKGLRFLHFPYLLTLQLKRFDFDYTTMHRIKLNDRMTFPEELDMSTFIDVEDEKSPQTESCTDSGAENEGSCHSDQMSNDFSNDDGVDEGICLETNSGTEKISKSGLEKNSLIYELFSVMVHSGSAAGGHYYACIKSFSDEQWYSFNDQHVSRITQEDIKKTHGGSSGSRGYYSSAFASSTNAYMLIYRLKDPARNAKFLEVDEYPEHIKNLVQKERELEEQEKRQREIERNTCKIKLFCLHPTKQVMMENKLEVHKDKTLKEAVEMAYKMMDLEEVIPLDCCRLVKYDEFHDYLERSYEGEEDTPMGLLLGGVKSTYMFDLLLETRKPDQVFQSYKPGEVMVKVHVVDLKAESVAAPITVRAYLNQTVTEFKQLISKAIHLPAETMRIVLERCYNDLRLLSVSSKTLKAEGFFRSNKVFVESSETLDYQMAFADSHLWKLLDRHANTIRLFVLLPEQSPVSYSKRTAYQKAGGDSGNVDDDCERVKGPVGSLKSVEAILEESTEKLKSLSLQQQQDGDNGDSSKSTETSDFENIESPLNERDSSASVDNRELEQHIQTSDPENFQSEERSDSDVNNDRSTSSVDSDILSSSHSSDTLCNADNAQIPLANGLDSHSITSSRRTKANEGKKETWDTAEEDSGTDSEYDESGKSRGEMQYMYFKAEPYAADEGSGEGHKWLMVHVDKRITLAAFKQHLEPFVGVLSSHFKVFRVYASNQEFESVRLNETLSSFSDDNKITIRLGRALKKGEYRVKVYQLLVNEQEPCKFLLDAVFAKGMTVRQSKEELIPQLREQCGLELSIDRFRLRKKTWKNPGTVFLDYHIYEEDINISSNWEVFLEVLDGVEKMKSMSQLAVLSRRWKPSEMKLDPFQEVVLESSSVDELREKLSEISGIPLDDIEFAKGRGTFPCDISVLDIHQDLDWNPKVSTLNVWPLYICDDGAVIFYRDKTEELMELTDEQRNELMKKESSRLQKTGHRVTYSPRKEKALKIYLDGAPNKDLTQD
In short: as §1

[4] = molecular target: T3, USP48 (UniProt Q86UV5)
T3 sequence (whole entry): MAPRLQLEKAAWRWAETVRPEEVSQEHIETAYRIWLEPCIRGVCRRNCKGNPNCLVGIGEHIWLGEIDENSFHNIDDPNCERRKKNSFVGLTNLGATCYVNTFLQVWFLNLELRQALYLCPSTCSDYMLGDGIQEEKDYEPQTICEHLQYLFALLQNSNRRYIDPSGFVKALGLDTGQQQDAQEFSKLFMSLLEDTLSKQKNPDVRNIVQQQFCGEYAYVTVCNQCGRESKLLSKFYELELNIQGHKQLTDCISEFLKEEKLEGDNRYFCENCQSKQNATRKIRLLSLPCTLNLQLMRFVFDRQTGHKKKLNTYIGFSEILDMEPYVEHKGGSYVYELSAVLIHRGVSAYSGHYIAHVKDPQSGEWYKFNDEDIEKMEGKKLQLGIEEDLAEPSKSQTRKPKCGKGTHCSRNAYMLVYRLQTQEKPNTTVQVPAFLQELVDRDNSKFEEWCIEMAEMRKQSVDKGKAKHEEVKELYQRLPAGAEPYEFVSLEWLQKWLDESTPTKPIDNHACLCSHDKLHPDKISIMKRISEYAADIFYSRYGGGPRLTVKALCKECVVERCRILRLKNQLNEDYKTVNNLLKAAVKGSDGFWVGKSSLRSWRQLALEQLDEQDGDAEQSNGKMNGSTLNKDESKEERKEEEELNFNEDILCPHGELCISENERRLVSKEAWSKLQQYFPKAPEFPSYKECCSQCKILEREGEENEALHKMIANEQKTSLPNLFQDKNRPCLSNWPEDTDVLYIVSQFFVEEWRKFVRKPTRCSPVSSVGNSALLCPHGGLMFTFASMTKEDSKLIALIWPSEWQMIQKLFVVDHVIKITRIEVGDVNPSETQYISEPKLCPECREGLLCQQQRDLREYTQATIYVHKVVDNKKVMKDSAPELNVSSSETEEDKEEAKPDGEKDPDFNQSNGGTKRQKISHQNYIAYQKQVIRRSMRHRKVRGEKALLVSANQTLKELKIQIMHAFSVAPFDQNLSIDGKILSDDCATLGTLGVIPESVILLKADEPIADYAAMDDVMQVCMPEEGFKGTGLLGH
In short: as §1

[5] = molecular target: T4, USP5 (UniProt P45974)
T4 sequence (whole entry): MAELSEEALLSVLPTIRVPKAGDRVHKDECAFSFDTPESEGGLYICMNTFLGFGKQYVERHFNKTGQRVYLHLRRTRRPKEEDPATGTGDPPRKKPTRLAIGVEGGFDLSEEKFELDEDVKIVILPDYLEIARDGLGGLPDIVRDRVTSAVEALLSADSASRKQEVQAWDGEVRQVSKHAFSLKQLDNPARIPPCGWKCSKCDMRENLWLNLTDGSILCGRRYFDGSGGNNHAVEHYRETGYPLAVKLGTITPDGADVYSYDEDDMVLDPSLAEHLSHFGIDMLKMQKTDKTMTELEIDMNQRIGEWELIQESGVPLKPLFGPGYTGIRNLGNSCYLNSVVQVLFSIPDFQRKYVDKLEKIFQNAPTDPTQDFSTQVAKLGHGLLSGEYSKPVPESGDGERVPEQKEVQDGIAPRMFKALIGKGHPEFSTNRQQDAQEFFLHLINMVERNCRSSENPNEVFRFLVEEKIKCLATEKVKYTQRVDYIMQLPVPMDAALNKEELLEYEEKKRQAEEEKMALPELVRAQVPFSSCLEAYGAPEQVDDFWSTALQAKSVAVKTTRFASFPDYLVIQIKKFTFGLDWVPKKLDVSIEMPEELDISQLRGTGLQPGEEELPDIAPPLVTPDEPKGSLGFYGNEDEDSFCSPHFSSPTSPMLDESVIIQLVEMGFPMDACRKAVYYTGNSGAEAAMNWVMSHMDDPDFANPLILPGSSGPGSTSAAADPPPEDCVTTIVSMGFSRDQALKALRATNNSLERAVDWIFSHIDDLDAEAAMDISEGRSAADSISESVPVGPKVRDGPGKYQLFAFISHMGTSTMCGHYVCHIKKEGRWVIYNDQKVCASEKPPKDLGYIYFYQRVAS
In short: as §1

[6] = molecular target: USP54 (UniProt Q70EL1)
In short: as §1

[7] = molecular target: USP7 (UniProt Q93009)
In short: as §1

[8] = molecular target: T5, USP8 (UniProt P40818)
T5 sequence (whole entry): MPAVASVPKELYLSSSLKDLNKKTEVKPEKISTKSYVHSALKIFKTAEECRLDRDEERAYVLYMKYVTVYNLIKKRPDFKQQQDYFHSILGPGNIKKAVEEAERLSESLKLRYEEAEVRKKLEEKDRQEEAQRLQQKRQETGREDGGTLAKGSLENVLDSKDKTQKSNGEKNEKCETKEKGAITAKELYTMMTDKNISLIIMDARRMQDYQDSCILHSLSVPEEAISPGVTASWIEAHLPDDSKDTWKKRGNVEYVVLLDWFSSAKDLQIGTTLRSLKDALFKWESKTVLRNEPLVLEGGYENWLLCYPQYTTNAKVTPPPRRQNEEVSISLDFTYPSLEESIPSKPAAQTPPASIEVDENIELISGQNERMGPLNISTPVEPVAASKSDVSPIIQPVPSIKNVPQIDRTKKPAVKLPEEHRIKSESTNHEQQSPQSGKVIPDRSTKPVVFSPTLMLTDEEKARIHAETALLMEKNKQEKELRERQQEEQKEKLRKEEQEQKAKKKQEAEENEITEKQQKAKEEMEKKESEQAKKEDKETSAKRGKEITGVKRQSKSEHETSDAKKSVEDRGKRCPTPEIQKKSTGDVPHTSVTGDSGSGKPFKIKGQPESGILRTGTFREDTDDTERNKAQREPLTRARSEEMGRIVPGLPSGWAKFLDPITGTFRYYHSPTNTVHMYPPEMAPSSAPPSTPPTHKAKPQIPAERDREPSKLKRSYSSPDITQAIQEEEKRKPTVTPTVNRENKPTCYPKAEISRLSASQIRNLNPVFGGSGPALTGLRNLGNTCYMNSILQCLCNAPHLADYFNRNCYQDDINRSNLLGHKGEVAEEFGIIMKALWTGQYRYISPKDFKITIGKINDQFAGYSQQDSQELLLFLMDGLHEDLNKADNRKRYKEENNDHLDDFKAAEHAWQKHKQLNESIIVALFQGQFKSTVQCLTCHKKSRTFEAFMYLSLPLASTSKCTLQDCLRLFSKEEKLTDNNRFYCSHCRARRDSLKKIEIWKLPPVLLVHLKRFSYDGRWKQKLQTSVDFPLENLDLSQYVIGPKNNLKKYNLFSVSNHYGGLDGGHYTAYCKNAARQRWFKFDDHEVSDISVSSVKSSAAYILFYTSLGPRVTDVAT
In short: as §1

[9] = molecular target: USP9X (UniProt Q93008)
In short: as §1

[10] = molecular target: UniProt O00487
In short: as §1

Measured: log2 ratio of Biotin-Ahx-Ub-VS probe labelling

Sequence of USP7 (Q93009 whole entry, looked up): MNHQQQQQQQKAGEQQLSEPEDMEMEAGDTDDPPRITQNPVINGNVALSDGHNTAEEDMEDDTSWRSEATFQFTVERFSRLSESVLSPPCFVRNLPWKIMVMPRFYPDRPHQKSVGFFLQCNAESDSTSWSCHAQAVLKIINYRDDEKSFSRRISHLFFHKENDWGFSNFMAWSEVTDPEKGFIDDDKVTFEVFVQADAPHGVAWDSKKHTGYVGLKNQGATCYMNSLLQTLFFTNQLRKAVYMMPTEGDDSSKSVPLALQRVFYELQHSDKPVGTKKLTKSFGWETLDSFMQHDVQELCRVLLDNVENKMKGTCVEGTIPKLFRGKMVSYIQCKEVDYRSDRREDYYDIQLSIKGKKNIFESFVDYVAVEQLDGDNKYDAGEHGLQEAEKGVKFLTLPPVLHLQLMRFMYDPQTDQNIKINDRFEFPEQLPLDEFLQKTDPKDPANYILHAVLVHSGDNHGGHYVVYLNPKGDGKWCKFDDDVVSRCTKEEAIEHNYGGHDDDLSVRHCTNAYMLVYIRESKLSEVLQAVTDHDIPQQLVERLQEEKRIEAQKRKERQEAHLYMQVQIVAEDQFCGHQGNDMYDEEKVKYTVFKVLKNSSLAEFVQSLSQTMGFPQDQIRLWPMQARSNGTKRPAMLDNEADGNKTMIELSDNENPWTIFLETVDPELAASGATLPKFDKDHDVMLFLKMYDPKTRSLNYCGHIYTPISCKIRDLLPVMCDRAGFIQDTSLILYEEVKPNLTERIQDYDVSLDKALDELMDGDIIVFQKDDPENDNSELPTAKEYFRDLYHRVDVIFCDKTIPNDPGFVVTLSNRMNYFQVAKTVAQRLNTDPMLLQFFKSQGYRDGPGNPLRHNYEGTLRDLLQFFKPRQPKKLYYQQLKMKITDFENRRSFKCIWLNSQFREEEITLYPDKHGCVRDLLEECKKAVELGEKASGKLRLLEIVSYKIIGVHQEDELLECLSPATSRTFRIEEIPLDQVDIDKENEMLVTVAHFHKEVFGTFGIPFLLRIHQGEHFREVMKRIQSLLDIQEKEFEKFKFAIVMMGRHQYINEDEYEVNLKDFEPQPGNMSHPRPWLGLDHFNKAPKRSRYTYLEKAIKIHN
Sequence of USP9X (Q93008 whole entry): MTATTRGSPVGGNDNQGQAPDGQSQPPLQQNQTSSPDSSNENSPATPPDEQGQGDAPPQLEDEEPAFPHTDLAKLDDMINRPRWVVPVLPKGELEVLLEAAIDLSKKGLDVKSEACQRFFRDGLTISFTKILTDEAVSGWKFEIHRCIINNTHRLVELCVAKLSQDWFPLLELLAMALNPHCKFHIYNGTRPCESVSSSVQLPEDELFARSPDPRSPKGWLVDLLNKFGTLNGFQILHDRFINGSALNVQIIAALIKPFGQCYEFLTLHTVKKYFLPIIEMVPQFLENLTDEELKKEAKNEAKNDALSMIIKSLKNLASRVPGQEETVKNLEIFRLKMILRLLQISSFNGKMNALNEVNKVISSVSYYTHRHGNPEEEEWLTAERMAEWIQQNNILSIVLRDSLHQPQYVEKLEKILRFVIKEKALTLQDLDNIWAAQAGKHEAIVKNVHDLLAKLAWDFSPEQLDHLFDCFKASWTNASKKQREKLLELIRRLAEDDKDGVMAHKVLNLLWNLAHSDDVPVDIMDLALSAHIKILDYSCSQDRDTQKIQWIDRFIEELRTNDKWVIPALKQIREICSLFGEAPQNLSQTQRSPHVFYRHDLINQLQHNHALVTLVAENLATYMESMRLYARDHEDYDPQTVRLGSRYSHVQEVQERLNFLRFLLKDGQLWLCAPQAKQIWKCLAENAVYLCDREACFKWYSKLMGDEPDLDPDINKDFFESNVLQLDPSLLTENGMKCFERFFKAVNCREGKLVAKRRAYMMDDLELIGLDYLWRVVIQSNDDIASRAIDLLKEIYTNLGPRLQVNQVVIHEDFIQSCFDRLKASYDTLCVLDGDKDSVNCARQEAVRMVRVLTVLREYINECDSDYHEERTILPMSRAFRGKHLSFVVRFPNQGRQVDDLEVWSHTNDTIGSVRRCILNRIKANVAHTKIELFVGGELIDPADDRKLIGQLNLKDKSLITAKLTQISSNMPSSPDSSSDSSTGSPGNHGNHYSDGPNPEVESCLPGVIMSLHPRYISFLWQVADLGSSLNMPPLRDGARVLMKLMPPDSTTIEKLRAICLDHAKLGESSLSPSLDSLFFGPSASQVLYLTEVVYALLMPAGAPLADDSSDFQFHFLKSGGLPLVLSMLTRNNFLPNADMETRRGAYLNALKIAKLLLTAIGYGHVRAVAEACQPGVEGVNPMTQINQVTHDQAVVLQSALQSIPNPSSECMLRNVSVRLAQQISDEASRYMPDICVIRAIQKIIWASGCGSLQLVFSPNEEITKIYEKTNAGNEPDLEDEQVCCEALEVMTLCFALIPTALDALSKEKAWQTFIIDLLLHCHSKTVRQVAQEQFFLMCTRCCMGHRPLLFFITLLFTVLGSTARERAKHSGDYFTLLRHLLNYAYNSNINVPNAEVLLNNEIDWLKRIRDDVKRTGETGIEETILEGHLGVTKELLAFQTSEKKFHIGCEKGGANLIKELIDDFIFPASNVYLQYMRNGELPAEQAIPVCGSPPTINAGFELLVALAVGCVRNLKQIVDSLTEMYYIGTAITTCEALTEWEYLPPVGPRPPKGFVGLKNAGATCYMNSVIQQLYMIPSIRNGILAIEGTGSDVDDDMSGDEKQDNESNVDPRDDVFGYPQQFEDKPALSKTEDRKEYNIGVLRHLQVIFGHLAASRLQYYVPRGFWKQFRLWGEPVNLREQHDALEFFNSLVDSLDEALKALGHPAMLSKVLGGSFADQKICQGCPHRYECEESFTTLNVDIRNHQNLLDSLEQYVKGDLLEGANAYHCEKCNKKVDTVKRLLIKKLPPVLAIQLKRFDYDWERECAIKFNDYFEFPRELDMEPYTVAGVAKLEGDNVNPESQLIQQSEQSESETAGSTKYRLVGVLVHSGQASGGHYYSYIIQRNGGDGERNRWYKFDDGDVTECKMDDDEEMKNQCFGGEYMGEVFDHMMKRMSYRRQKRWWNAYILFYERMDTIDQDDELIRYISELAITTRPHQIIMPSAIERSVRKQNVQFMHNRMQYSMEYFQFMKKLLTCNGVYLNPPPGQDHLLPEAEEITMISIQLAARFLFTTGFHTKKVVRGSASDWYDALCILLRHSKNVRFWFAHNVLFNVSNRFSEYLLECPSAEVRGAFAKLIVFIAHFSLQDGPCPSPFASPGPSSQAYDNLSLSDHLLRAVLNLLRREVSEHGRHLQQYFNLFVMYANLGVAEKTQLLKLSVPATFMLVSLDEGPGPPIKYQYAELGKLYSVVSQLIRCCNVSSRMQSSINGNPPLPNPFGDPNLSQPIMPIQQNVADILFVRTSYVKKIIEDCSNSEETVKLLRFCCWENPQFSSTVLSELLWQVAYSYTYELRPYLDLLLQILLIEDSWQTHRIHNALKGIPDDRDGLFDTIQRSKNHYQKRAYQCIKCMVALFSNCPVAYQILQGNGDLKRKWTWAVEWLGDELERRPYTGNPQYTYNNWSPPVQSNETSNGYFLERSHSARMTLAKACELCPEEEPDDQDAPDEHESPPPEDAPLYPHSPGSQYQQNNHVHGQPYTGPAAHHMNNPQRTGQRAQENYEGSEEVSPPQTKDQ
Sequence of USP46 (P62068 whole entry): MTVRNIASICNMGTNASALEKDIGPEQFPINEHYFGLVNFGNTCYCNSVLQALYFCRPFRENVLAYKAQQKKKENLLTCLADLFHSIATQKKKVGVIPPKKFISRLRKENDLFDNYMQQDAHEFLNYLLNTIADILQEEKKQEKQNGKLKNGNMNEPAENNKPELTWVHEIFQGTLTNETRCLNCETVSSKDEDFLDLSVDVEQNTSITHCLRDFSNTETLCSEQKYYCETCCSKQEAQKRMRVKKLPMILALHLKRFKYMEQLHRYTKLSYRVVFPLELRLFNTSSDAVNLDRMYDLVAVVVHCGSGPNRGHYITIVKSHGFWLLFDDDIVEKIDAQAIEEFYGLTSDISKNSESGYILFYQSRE
Sequence of UniProt O00487 (O00487 whole entry): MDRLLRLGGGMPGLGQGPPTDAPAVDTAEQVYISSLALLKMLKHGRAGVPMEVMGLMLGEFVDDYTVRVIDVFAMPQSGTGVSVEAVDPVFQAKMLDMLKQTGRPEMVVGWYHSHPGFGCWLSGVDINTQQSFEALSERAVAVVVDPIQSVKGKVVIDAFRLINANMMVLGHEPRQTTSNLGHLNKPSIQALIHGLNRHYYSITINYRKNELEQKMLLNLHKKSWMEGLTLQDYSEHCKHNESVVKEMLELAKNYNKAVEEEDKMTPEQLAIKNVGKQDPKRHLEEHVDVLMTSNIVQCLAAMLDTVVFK

O=C(CCl)Nc1cc(Cl)ccc1C(=O)O
inactive: [1] -0.11 | [2] 0.0628 | [3] 0.0765 | [4] 0.232 | [5] 0.436 | [6] 0.0975 | [7] 0.19 | [8] -0.256 | [9] -0.165 | [10] -0.0135
